For this assay, the system named is PPARg:RXRa 90nM:30nM, anti-RXR (NR concentration 90 nM, RXRa partner concentration 30 nM). The assay is described as follows: PBM binding z-score (relative to random genomic background probes); higher = stronger binding; sequences stand for … in GC…GCGATTGACAGCGTAGAATGAAGG
Summed up: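 Custom Agilent 4×180K protein-binding microarrays carried double-stranded probes, each with a 34-nt variable region. These regions held direct-repeat seeds, single-nucleotide variants, half-site ablations and random human genomic background sequences. Ligand-free nuclear receptor dimers were incubated on the arrays for 1 h, antibodies against each partner (one per run) detected binding, and scanned fluorescence was regression-normalized. Binding z-scores take the random background probes as reference.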
TCTGCTAGGTCAACGATGGACAGCTAATCTGCTA: the PBM binding z-score worked out at 2.56.

Sequence TCATATAGGTAAAGGTTAAAGTCGAACGATATGA showed a PBM binding z-score of 5.73.

For ACTAGTAGGCCAAGTTTGGGTCACTCAAACAAAG, the PBM binding z-score was 1.13.

As for TCTTGTAGAACAGCAGGTTAAGAAAGCTGGCCAA, the PBM binding z-score turned out to be 1.9.

In the case of CCTATTAGTTGACCATAAGGGCTACCGAAGCTCG, the PBM binding z-score was found to be 0.0475.

As to GCAGACAGGTGAAACGCGGGTAACTCAGGGTGGC, the PBM binding z-score is -0.458.

The sequence CCTAGTTGGTCAGGAGGTCAAACACCGGATATGA registered a PBM binding z-score of 3.26.

The sequence TCGAGTAGGTTACAAATGGGGCATTCAGCTTTCT returned a PBM binding z-score of 1.04.

GCTGCTAGGTCAGGTAGGTCAGCTAACGGGTACG returned a PBM binding z-score of 1.

Sequence CCTAGTTGGTGAAGGTCACACACGCTATAGGTAC showed a PBM binding z-score of 1.97.

Consider CTACCAAGGTGAACAAGGCCGTTGATTACTATTC, for which the PBM binding z-score stood at 0.152.

Consider TATACAGGGTCAAAGGCCAGAGTCCGAATGTCGA, for which the PBM binding z-score stood at 6.68.

Regarding CGTCCAAGGTCAAAGGTCAGTGTAGAGATGACGG, the PBM binding z-score was 9.69.

GTACGAAGGTGAATAGGTCGTTGATGAGTAGGCG: the PBM binding z-score amounted to 1.22.

The sequence CCTTACGGGTCAAGGTTATAGTACGGGTGGTACG came in with a PBM binding z-score of 3.37.

Consider ACAATGAGGTTATTAAGATCAGGGAATTGCGGTC, for which the PBM binding z-score worked out at 1.3.

TCGAGTAGGTTACCAATGGGGCACTCAGCTTTCT showed a PBM binding z-score of 1.15.

CCTACTGGGCCATTCAGAGGTCCTTGATCATATG displayed a PBM binding z-score of -0.16.

Source of the values: the supplement of paper PMC6555819.
